{
  "source": "PubChem BioAssay (EPA / NIEHS)",
  "note": "“And” between values parts separate entries of the source, which are not always exact repeats. Equal values may be shown once. Inconclusive results are not listed. The source made the active and inactive calls. Rule for the calls: active = hit-call score of the fitted dose curve at least 0.9, where 1 is the maximum; inconclusive = response in the unintended direction; inactive = score below 0.9.",
  "data": [
    {"test_system": "not listed separately", "experiment": "ArunA_Migration_hNP: ArunA Biomedical's Oris Neuroprogenitor (hNP) Cell Migration Assay (AID 2283754)", "outline": "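Readout is calcein-AM fluorescence (ex494/em517) of cells migrating into the detection zone, relative to DMSO. hNP1 cells (H9-derived) grown on Matrigel behind stoppers 16 h, then stoppers pulled and chemical applied 72 h; cytochalasin D as control.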", "values": [
      {"smiles": "CO[C@@H]1[C@H](OC(=O)NC(=O)CCl)CC[C@]2(CO2)[C@H]1[C@@]1(C)O[C@@H]1CC=C(C)C", "outcome": "inactive"},
      {"smiles": "Oc1ccc2ccc3cccc4ccc1c2c34", "AC50": "50 µM (active)"},
      {"smiles": "Clc1ccc(Cl)c(Cl)c1", "outcome": "inactive"},
      {"smiles": "O=P(OCCCl)(OCCCl)OCCCl", "outcome": "inactive"}
    ]},
    {"test_system": "not listed separately", "experiment": "ArunA_Migration_hNC: ArunA Biomedical's Oris Neural Crest (hNC) Cell Migration Assay (AID 2283755)", "outline": "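Calcein-AM fluorescence (ex494 nm/em 517 nm) in the stopper-defined detection zone quantifies migration of hNC cells after 72 h chemical exposure; 60,000 cells/well plated on Matrigel with LIF and bFGF, 16 h pre-incubation. DMSO baseline.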", "values": [
      {"smiles": "CO[C@@H]1[C@H](OC(=O)NC(=O)CCl)CC[C@]2(CO2)[C@H]1[C@@]1(C)O[C@@H]1CC=C(C)C", "AC50": "22.8 nM (active) and 5 µM (active)"},
      {"smiles": "Oc1ccc2ccc3cccc4ccc1c2c34", "AC50": "13.9 µM (active)"},
      {"smiles": "O=P(OCCCl)(OCCCl)OCCCl", "outcome": "inactive"}
    ]},
    {"test_system": "not listed separately", "experiment": "ArunA_NOG_NucleusCount: ArunA Biomedical's Neurite Outgrowth (NOG) Assay for Nucleus Count (AID 2283756)", "outline": "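Viable neuron count, from Hoechst nuclei passing size and intensity gates, imaged at 20x on differentiated H9-derived human neurons. Exposure lasted 48 h from seeding; activity was scored relative to DMSO.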", "values": [
      {"smiles": "CO[C@@H]1[C@H](OC(=O)NC(=O)CCl)CC[C@]2(CO2)[C@H]1[C@@]1(C)O[C@@H]1CC=C(C)C", "outcome": "inactive"},
      {"smiles": "Oc1ccc2ccc3cccc4ccc1c2c34", "outcome": "inactive"},
      {"smiles": "Clc1ccc(Cl)c(Cl)c1", "outcome": "inactive"}
    ]},
    {"test_system": "not listed separately", "experiment": "ArunA_NOG_NeuriteLength: ArunA Biomedical's Neurite Outgrowth (NOG) Assay for Neurite Length (AID 2283757)", "outline": "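Total neurite length per neuron, from traced βIII-tubulin-labelled processes longer than 10 um on viable Hoechst-gated cells, was scored as decrease from DMSO. Cells were hESC (H9)-derived neurons given 48 h chemical exposure immediately after seeding.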", "values": [
      {"smiles": "CO[C@@H]1[C@H](OC(=O)NC(=O)CCl)CC[C@]2(CO2)[C@H]1[C@@]1(C)O[C@@H]1CC=C(C)C", "outcome": "inactive"},
      {"smiles": "Oc1ccc2ccc3cccc4ccc1c2c34", "outcome": "inactive"},
      {"smiles": "O=P(OCCCl)(OCCCl)OCCCl", "outcome": "inactive"}
    ]},
    {"test_system": "not listed separately", "experiment": "ArunA_NOG_NeuritesPerNeuron: ArunA Biomedical's Neurite Outgrowth (NOG) Assay for Neurites Per Neuron (AID 2283758)", "outline": "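Differentiated human H9-derived neurons exposed to chemicals for 48 h from seeding, then stained with Hoechst and βIII-tubulin/DyLight 488. Automated imaging counted neurites (processes >10 um) per valid neuron; loss of signal versus DMSO scored.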", "values": [
      {"smiles": "CO[C@@H]1[C@H](OC(=O)NC(=O)CCl)CC[C@]2(CO2)[C@H]1[C@@]1(C)O[C@@H]1CC=C(C)C", "outcome": "inactive"},
      {"smiles": "Oc1ccc2ccc3cccc4ccc1c2c34", "outcome": "inactive"},
      {"smiles": "Clc1ccc(Cl)c(Cl)c1", "outcome": "inactive"},
      {"smiles": "O=P(OCCCl)(OCCCl)OCCCl", "outcome": "inactive"}
    ]},
    {"test_system": "not listed separately", "experiment": "ArunA_NOG_BranchPointsPerNeurite: ArunA Biomedical's Neurite Outgrowth (NOG) Assay for Branch Points Per Neurite (AID 2283759)", "outline": "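Automated image analysis traced neurites (processes >10 um) from valid cell bodies after Hoechst and βIII-tubulin staining. hNN cells from H9 embryonic stem cells, 48 h exposure. Fitted bidirectionally against DMSO.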", "values": [
      {"smiles": "CO[C@@H]1[C@H](OC(=O)NC(=O)CCl)CC[C@]2(CO2)[C@H]1[C@@]1(C)O[C@@H]1CC=C(C)C", "outcome": "inactive"},
      {"smiles": "Clc1ccc(Cl)c(Cl)c1", "outcome": "inactive"},
      {"smiles": "O=P(OCCCl)(OCCCl)OCCCl", "outcome": "inactive"}
    ]},
    {"biological_target": "Luciferin 4-monooxygenase (Photinus pyralis) (UniProt P08659)", "sequence (P08659 whole entry, looked up)": "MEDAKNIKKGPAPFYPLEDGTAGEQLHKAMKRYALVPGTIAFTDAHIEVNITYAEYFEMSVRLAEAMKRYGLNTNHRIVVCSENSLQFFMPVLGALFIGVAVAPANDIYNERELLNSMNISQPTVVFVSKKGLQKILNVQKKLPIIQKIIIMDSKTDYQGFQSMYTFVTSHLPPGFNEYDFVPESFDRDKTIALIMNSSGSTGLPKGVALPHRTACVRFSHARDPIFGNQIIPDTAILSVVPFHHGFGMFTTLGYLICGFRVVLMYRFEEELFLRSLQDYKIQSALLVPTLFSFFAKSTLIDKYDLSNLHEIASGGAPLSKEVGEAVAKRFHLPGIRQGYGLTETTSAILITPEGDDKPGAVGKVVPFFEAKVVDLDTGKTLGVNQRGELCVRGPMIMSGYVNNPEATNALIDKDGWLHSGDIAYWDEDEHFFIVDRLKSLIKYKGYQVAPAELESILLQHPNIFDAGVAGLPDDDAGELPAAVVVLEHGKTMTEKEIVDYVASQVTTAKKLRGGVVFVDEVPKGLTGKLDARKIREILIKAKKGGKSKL", "experiment": "CCTE_Simmons_QuantiLum_inhib_2: CCTE's Firefly Luciferase Inhibition Assay, Simmons Lab (AID 2283767);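 for AC50: potency for inhibitors that lower luciferase luminescence relative to DMSO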", "outline": "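Eight-point titrations of each chemical, 5 nM–87.5 uM final in 0.5% DMSO, were run in three biological replicates against recombinant luciferase for 30 min at 37C. Bioluminescence signal loss, read on reagent injection, gave the inhibition endpoint.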", "values": [
      {"smiles": "CN(C)[C@@H]1C(=O)C(C(N)=O)=C(O)[C@@]2(O)C(=O)C3=C(O)c4c(O)cccc4[C@@](C)(O)[C@H]3C[C@@H]12", "outcome": "inactive"},
      {"smiles": "c1ccc(NNc2ccccc2)cc1", "AC50": "20.4 µM (active)"},
      {"smiles": "[Cl-].[Cl-].[Hg+2]", "AC50": "10.4 µM (active)"},
      {"smiles": "Nc1ccc(N=Nc2ccccc2)cc1", "AC50": "3.16 µM (active)"},
      {"smiles": "CO[C@@H]1[C@H](OC(=O)NC(=O)CCl)CC[C@]2(CO2)[C@H]1[C@@]1(C)O[C@@H]1CC=C(C)C", "outcome": "inactive"},
      {"smiles": "Cc1cc(N=Nc2ccccc2C)ccc1N", "AC50": "3.76 µM (active)"},
      {"smiles": "COC(=O)Nc1nc2ccccc2[nH]1", "outcome": "inactive"},
      {"smiles": "CCC(C)c1ccc(O)cc1", "note": "(stereo unspecified)", "outcome": "inactive"},
      {"smiles": "COC(=O)c1ccccc1N", "outcome": "inactive"},
      {"smiles": "Oc1ccccc1Cl", "outcome": "inactive"},
      {"smiles": "CCCCOC(=O)c1ccccc1C(=O)OCc1ccccc1", "outcome": "inactive"},
      {"smiles": "Cc1cccc(N)c1N", "AC50": "35.7 µM (active)"},
      {"smiles": "Cc1ccc(N)cc1", "outcome": "inactive"},
      {"smiles": "C=CCc1ccc2c(c1)OCO2", "outcome": "inactive"},
      {"smiles": "Cc1ccc(N)c(N)c1", "AC50": "0.334 µM (active)"},
      {"smiles": "CCCCC(CC)COC(=O)c1ccc(C(=O)OCC(CC)CCCC)c(C(=O)OCC(CC)CCCC)c1", "note": "(stereo unspecified)", "outcome": "inactive"},
      {"smiles": "Oc1ccc2ccc3cccc4ccc1c2c34", "AC50": "48 µM (active)"},
      {"smiles": "CN(C)c1ccccc1", "outcome": "inactive"},
      {"smiles": "Nc1ccc(Cc2ccc(N)cc2)cc1", "outcome": "inactive"},
      {"smiles": "CN(C)c1ccc(C(=O)c2ccc(N(C)C)cc2)cc1", "AC50": "11.6 µM (active)"},
      {"smiles": "Nc1ccc(Cl)cc1N", "AC50": "9.28 µM (active)"},
      {"smiles": "Nc1cc(Cl)cc(C(=O)O)c1Cl", "outcome": "inactive"},
      {"smiles": "CN(C)C(=O)Nc1ccc(Cl)cc1", "outcome": "inactive"},
      {"smiles": "N#CC(Br)(Br)C(N)=O", "outcome": "inactive"},
      {"smiles": "CCOC(=O)[C@]1(c2ccccc2)Oc2ccccc2[C@@H]1N", "outcome": "inactive"},
      {"smiles": "Cc1ccc(N=C=O)cc1N=C=O", "AC50": "22.6 µM (active)"},
      {"smiles": "C[C@]12C=CC3=C4CCC(=O)C=C4CC[C@H]3[C@@H]1CC[C@@H]2O", "outcome": "inactive"}
    ]},
    {"test_system": "chicken Androgen Receptor (AR), gene 422165", "experiment": "ATG_chAR_XSP1: Attagene TRANS-FACTORIAL Multi-Species (XSP1) HepG2 Assay for chicken Androgen Receptor (AR) (AID 2283768)", "outline": "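Reporter mRNA read by RT-PCR with fluorescent labelling and capillary electrophoresis 24 h after chemical dosing of transiently transfected HepG2 cells. Chicken AR-Gal4 chimera, partially stimulated with 3 nM 6-alpha-fluorotestosterone; activity fitted upward relative to DMSO.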", "values": [
      {"smiles": "CCC[CH2][Sn]([Cl])([CH2]CCC)[CH2]CCC", "AC50": "0.334 µM (active)"},
      {"smiles": "CCCCOC(=O)c1ccccc1C(=O)OCc1ccccc1", "outcome": "inactive"},
      {"smiles": "CCCCCOC(=O)c1ccccc1C(=O)OCCCCC", "outcome": "inactive"},
      {"smiles": "C[C@]12C=CC3=C4CCC(=O)C=C4CC[C@H]3[C@@H]1CC[C@@H]2O", "AC50": "0.00303 µM (active)"}
    ]},
    {"test_system": "zebrafish Androgen Receptor (AR), gene 100005148", "experiment": "ATG_zfAR_XSP1: Attagene TRANS-FACTORIAL Multi-Species (XSP1) HepG2 Assay for zebrafish Androgen Receptor (AR) (AID 2283771)", "outline": "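Gain-of-signal versus DMSO was measured as reporter transcripts quantified by RT-PCR, fluorescent labelling and capillary electrophoresis after 24 h chemical exposure. The cells were HepG2 expressing a chimeric zebrafish AR-GAL4, co-stimulated with 3 nM 6-alpha-fluorotestosterone.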", "values": [
      {"smiles": "CCC[CH2][Sn]([Cl])([CH2]CCC)[CH2]CCC", "outcome": "inactive"},
      {"smiles": "Clc1ccc(C(c2ccc(Cl)cc2)C(Cl)(Cl)Cl)cc1", "outcome": "inactive"},
      {"smiles": "CCCCCOC(=O)c1ccccc1C(=O)OCCCCC", "outcome": "inactive"},
      {"smiles": "C[C@]12C=CC3=C4CCC(=O)C=C4CC[C@H]3[C@@H]1CC[C@@H]2O", "AC50": "0.0325 µM (active)"}
    ]},
    {"biological_target": "zebrafish Estrogen Receptor (ESR1), esr1 (gene 259252) (UniProt P57717)", "sequence (P57717 whole entry, looked up, the tested form may be a part)": "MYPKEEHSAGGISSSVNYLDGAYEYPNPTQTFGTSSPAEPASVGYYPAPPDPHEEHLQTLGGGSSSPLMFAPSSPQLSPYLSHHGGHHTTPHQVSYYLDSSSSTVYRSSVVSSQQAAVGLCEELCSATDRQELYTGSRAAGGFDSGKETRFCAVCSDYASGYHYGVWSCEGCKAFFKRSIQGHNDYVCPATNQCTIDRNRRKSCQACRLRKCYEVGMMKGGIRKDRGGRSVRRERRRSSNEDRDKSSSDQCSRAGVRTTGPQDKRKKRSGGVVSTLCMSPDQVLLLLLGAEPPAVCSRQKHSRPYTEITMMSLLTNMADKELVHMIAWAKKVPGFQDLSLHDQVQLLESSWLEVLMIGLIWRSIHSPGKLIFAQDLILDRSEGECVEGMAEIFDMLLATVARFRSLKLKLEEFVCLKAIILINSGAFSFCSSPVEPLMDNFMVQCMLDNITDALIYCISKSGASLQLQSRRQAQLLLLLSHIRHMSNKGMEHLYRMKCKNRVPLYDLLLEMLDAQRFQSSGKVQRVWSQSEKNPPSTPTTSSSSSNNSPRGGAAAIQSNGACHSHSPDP", "experiment": "ATG_zfER1_XSP1: Attagene TRANS-FACTORIAL Multi-Species (XSP1) HepG2 Assay for zebrafish Estrogen Receptor (ESR1) (AID 2283772)", "outline": "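HepG2 cells transiently transfected with a GAL4-UAS reporter and chimeric zebrafish ER-Gal4, dosed 24 h with 3 nM 6-alpha-fluorotestosterone present. Reporter mRNA measured by RT-PCR and capillary electrophoresis; gain of signal versus DMSO.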", "values": [
      {"smiles": "CCCCOC(=O)c1ccccc1C(=O)OCc1ccccc1", "AC50": "26.6 µM (active)"},
      {"smiles": "Clc1ccc(C(c2ccc(Cl)cc2)C(Cl)(Cl)Cl)cc1", "AC50": "41.7 µM (active)"},
      {"smiles": "CCCCCOC(=O)c1ccccc1C(=O)OCCCCC", "outcome": "inactive"},
      {"smiles": "Clc1ccc(C(c2ccc(Cl)cc2)C(Cl)Cl)cc1", "outcome": "inactive"},
      {"smiles": "C[C@]12C=CC3=C4CCC(=O)C=C4CC[C@H]3[C@@H]1CC[C@@H]2O", "outcome": "inactive"}
    ]},
    {"test_system": "zebrafish Estrogen Receptor (ESR2B), gene 317733", "experiment": "ATG_zfER2b_XSP1: Attagene TRANS-FACTORIAL Multi-Species (XSP1) HepG2 Assay for zebrafish Estrogen Receptor (ESR2B) (AID 2283773)", "outline": "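Medium contained 3 nM 6-alpha-fluorotestosterone. Reporter mRNA induction by exogenous zebrafish ER2b-Gal4 chimera was read 24 h post-dose in transiently transfected HepG2 cells, using RT-PCR, fluorescent labelling, HpaI digestion and capillary electrophoresis.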", "values": [
      {"smiles": "CCC[CH2][Sn]([Cl])([CH2]CCC)[CH2]CCC", "outcome": "inactive"},
      {"smiles": "CCCCOC(=O)c1ccccc1C(=O)OCc1ccccc1", "AC50": "6.82 µM (active)"},
      {"smiles": "Clc1ccc(C(c2ccc(Cl)cc2)C(Cl)(Cl)Cl)cc1", "AC50": "1.95 µM (active)"},
      {"smiles": "CCCCCOC(=O)c1ccccc1C(=O)OCCCCC", "AC50": "40.7 µM (active)"},
      {"smiles": "Clc1ccc(C(c2ccc(Cl)cc2)C(Cl)Cl)cc1", "AC50": "7.14 µM (active)"},
      {"smiles": "C[C@]12C=CC3=C4CCC(=O)C=C4CC[C@H]3[C@@H]1CC[C@@H]2O", "outcome": "inactive"}
    ]}
  ]
}
